Laboratory results from PubChem BioAssay AID588477 (NMMLSC, 2011).
The source made the active and inactive calls.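 The calls were made as follows: active = valid curve fit with half-effect dose at most 10 µM and total binding change across doses of 30 points or more; inactive = the rest.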

Test system: Rab7
Test: small GTPase nucleotide-binding inhibition, multiplex panel – biochemical, round 1 SAR, Mg buffer, multiplex flow cytometry, selectivity assay for Cdc42 probe extension project, SAR follow-up (AID 588477)
Settings: GST-GTPase beads, Bodipy-GTP binding; series mostly up to 100 µM

Row | Compound | outcome
1 | O=C(C#Cc1ccccc1)c1cccc([N+](=O)[O-])c1 | inactive
2 | COc1ccc(C2CC(c3ccccc3)=NN2c2ccc(S(N)(=O)=O)cc2)cc1 (configuration not stated) | inactive
